An excerpt weighted towards active compounds, which were near 9.5% of everything screened.
Pf growth 96h = P. falciparum growth inhibition at 96 hours | AID 504834 | Potency, µM (series often up to 28.7 µM), inactives show top-dose activity change, negative = inhibition, actives largely listed as inhibitors | 320,000 tested, 6.9% active | P. falciparum luciferase reporter growth, 96 h; also: % is scaled to controls: 0 for no effect and ±100 for the full control effect
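Plates of compound plus infected erythrocytes (2% hematocrit, 0.05% parasitemia final) incubate 96 hours, 37 C, 5% CO2. Detection reagent added; reduced luminescence from the parasites' luciferase reporter flags inhibition.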
SARS PLP yeast = blocks SARS-CoV papain-like protease in a yeast assay. S. cerevisiae expressing SARS-CoV PLpro, growth rescue. Potency, µM (highest dose often 32.9 µM), without a hit: at the highest dose activity, positive = growth rescue, usual class: activators. 330,000 tested, 0.19% active. AID 485353; calls by dose curve; also: 0% is about no effect; nearly all actives have a fitted effect of over 55% in size
RE007 growth inh = less growth of the S. pombe RE007 Vpr strain; S. pombe RE007 Vpr strain, BacTiter-Glo ATP luminescence, 24 h; Potency, µM (top dose mostly 92.2 µM), for inactives: top-dose activity change, negative = less growth, hits mostly inhibitors; 360,000 tested, 0.21% active; active = well fitted falling curve with a large enough effect; inconclusive = small, poorly fitted or top-dose-only effect; inactive = no such curve, though single readings can be large or run the other way; also: % is scaled to controls: 0 for no effect and ±100 for the full control effect; nearly all actives have a fitted effect of over 50% in size
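Fission yeast strain RE007, carrying one chromosomally integrated HIV-1 vpr copy, was seeded at OD 0.01 in PMG+AL medium with 23 nL pinned compound. After 24 h at 30 °C and 99% humidity, viability was read by BacTiter-Glo luminescence.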
Pf growth 48h = inhibits P. falciparum growth in the first generation, 48 h; P. falciparum luciferase growth in erythrocytes, 48 h; 310,000 tested, 5.9% active; Potency, µM (highest dose often 28.7 µM), without a hit: top-dose activity change, negative = inhibition, actives largely listed as inhibitors; also: % is scaled to controls: 0 for no effect and ±100 for the full control effect
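Parasite viability was followed by luminescence of a genomically integrated firefly luciferase. Cultures held 0.1% parasitemia at 2% hematocrit (final), incubated under 5% CO2 at 37 C.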
NS1 function inh = blocks influenza NS1 protein function; Potency, µM (top dose mostly 46.1 µM), for the others: top-dose activity, positive = more growth; 270,000 tested, 0.4% active; calls by dose curve; also: actives are rising curves; nearly all actives have a fitted effect of over 50% in size
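S. cerevisiae expressing influenza A NS1, grown in glucose, washed, then diluted 1:100 into pH 6.0 -URA galactose medium with 23 nl compound. Growth recovery read as OD600; NS1-free strain serves as control.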
* = called active by the depositor; ? = inconclusive; . = not tested or not shown; ! = a repeat was not active; [ ] = remark or other dose. Unless noted, calls follow the shape of the dose curve; as a rule, active = well fitted inhibition curve with a large enough effect; inconclusive = small, poorly fitted or top-dose-only effect, or another doubt; inactive = no such curve, though single readings can be large or run the other way. Potency is read from the fitted curve at half-maximal effect.

SMILES | Pf growth 96h | SARS PLP yeast | RE007 growth inh | Pf growth 48h | NS1 function inh
Cc1ccccc1Nc1nnc(SCC(=O)c2c(N)n(C3CC3)c(=O)[nH]c2=O)s1 | ? | 2% | 4% | ? | .
CC(C)OC(=O)c1ccc2nc3ccccc3nc2c1 | 124% | -3% | -23% | 70% | -10%
CCCNC(=O)c1ccccc1NC(=O)C1=CSCCO1 | 15µM* | -2% | -1% | 5% | 3%
O=C(Nc1nc(-c2ccc(Cl)cc2Cl)cs1)c1ccc(OCC2CCCO2)cc1 (stereo not given) | ? | 1% | -2% | -21% | 11%
O=C(COc1ccc(C(=O)NCCc2ccccc2)cc1)Nc1ccccc1 | 4.1µM* | 6% | 2% | 7% | -5%
COc1ccc(NC(=O)NCC(C)CSc2ccc(C)cc2)c(OC)c1 (stereo not given) | ? | 0% | 5% | -32% | -2%
CCOC(=O)/C=C/C(=O)Nc1ccc(S(=O)(=O)N2CCc3ccccc32)cc1 | ? | -14% | 1% | ? | -9%
COc1ccc(OC)c(CN2CCN(C(=O)c3cc(S(=O)(=O)N4CCOCC4)ccc3C)CC2)c1 | . | . | 0% | . | .
CC1(C(=O)NS(=O)(=O)c2ccc(Cl)cc2)CCN1C(=O)CCc1ccccc1 (stereo not given) | . | . | -8% | . | .
CCCCNC(=O)CSc1nc2ccccc2c(=O)n1C1CCCC1 | 56% | -5% | 12% | 13µM* | -11%
Cc1cc(NC(=O)CSc2ccc3nnc(-c4cccs4)n3n2)no1 | 2.3µM* | 0% | -9% | . | -18%
CCN(CC)C(=O)C1CCCN(Cc2ccc3ccccc3c2)C1 (stereo not given) | 13µM* | 9% | ? | 9% | 9%
CCOC(=O)N1CCN(C(=O)c2cccc(N3C(=O)NC4CC3(C)Oc3ccccc34)c2)CC1 (stereo not given) | 1.9µM* | -3% | 10% | -15% | 12%
CN(C)c1nc(-c2ccccn2)nnc1-c1ccccc1 | 2.1µM* | -34% | ? | . | -37%
COc1ccc(Cc2nccc3cc(OC)c(OC)cc23)cc1OC | ? | -1% | 7%[18.4 µM] | ? | ?
Cc1noc(C)c1CSCC(=O)Nc1cc(C(F)(F)F)ccc1N1CCCCC1 | ? | -13% | -5% | 4.7µM* | .
COC(=O)C1=C(c2ccc(F)cc2OCc2ccccc2)C[C@@H]2CC[C@H]1N2C(=O)NCc1ccc(F)cc1 | ? | -9% | 1% | 10µM* | .
CCC(=O)N1CCN(c2ccccc2NC(=O)Cc2ccccc2)CC1 | -2% | 1% | 15% | 10µM* | 17%
CCOC(=O)C1CCCN(C(=O)c2ccc(NS(=O)(=O)c3ccc4[nH]c(=O)[nH]c4c3)cc2)C1 (stereo not given) | 5.9µM* | -2% | 6% | ? | .
O=C(NCCCN1CCN(c2cccc(Cl)c2)CC1)c1nc(-c2ccncc2)no1 | 5% | 2% | -20% | 6.6µM* | 0%
CC1=C(CC/C(C)=N/NC(N)=S)C(C)(C)CCC1 | -22% | 14µM* | -3% | ? | -9%
COc1ccc(CC(=O)NNC(=O)COc2ccc(Br)cc2C)cc1OC | -25% | -2% | 1% | 1% | 12%
CCN1/C(=C/C=C/c2oc3ccc(-c4ccccc4)cc3[n+]2CC)Oc2ccc(-c3ccccc3)cc21 | -22% | -4% | ? | 0.93µM* | -42%
COc1cccc2c1Oc1ncccc1N(C(=O)CCC(=O)NCc1ccccc1F)C2 | 12µM* | -8% | 0% | -14% | 2%
C#CCOCCOCCOCCNc1nc(N2CCN(C(=O)Cn3cc(CCO)nn3)CC2)nc(N2CCN(C(=O)[C@H]([C@@H](C)O)n3cc(CCCCN)nn3)CC2)n1 | -7% | 12% | -1% | 17% | -7%
SMILES | Pf growth 96h | SARS PLP yeast | RE007 growth inh | Pf growth 48h | NS1 function inh
C#CCOCCOCCOCCNc1nc(N2CCN(C(=O)CCCCCCCCCCNC(=O)Cn3cc(CCCCCN)nn3)CC2)nc(N2CCN(C(=O)CCCCCCCCCCNC(=O)[C@H](CO)n3cc(CCCCCN)nn3)CC2)n1 | 2.9µM* | -26% | 17% | 1µM* | .
C=CCNC(=S)N1CCC(C(=O)c2ccc(Cl)cc2)CC1 | 9.3µM* | 4% | 1% | 0% | -34%
COc1ccc(CNCc2cc(Cl)ccc2O)cc1 | 13µM* | 2% | -22% | 9.3µM* | .
Cc1ccc(CN2CC(=O)N3[C@H]4c5ccccc5OC[C@@H]4[C@H](c4ccccc4)[C@]3(C)C2=O)cc1 | ? | -2% | 7% | 9.3µM* | .
Oc1ccc(COCc2ccccc2)c2cccnc12 | 4.1µM*! | -3% | ? | 3.3µM* | -93%
S=C1NCN(Cc2cccnc2)CN1c1cccc2ccccc12 | 3% | -2% | -15% | -4% | -7%
CC1(C(=O)NS(=O)(=O)c2ccc(Cl)cc2)CCN1C(=O)Cc1ccsc1 (stereo not given) | . | . | 4% | . | .
CCN(CC)S(=O)(=O)c1ccc(C2=NOC3(C2)N(C)c2ccccc2C3(C)C)cc1 (stereo not given) | 13µM* | -3% | 3% | 12µM* | 2%
CCCCn1c(N)c(N(CC(C)C)C(=O)CCN2C(=O)C3CC=CCC3C2=O)c(=O)[nH]c1=O (stereo not given) | . | . | -4% | . | .
CCC(COC(=O)NC)NC(=O)Oc1cccc(C)c1 (stereo not given) | ? | -1% | -10% | -1% | 9%
Cc1ccc(NC(=O)c2ccc(C(=O)c3ccccc3)cc2)nc1 | 85% | -9% | -17% | 3% | .
Cc1cc(Cl)ccc1OCC(=O)NNC(=O)c1cnccn1 | 8.3µM* | 15% | -23% | ? | .
COc1ccc(OC)c(-c2nnc(-c3ccc(C)o3)o2)c1 | 183% | -5% | -7% | 10µM* | -11%
CCOc1ccc(NC(=S)c2ccncc2)cc1 | 9.3µM* | -31% | -23% | 33% | -6%
Cc1noc(C)c1NC(=O)N(C)C[C@H]1Oc2ccc(NC(=O)Nc3ccc4c(c3)OCO4)cc2C(=O)N([C@H](C)CO)C[C@@H]1C | . | -13% | -1% | . | .
CC1C/C(=N/Nc2ccc([N+](=O)[O-])cc2[N+](=O)[O-])CC(C)(C)C1 (stereo not given) | ? | -4% | -14% | 10µM* | -3%
Cc1ccc(S(=O)(=O)N2CCCC2)cc1C(=O)NCCN1CCOCC1 | 20% | 2% | 0% | ? | 12%
CC(=O)NC1[C@H]([C@H](O)[C@H](O)CO)OC(C(=O)O)=C[C@H]1N=C(N)N (stereo not given in full) | -3% | . | . | 10% | .
CN(C)c1ccc(CN(C(=O)C2COc3ccccc3O2)C2CCS(=O)(=O)C2)cc1 (stereo not given) | 5.2µM* | 4% | 9% | ? | 19%
COC(=O)C1=C(c2ccc(OCc3ccccc3)cc2)C[C@@H]2CC[C@H]1N2C(=O)NCc1ccc([N+](=O)[O-])cc1 | . | 2% | 7% | . | .
COc1ccc(N=Nc2nc(-c3ccccc3)c(-c3ccccc3)[nH]2)cc1 | ? | -32% | 24% | ? | 11%
CCc1noc(C)c1C(=O)NC1CC(C)(C)Cc2c1cnn2-c1ccccc1 (stereo not given) | 9.3µM* | -3% | . | -23% | -7%
c1ccc(Cn2nnc3c(N4CCC5(CC4)OCCO5)ncnc32)cc1 | 12µM* | 2% | 1% | -9% | -6%
COc1cc(OC)c(-c2nc3cnccc3n2C)cc1OC | -13% | 2% | -1% | 1% | -7%
CCCCCCCCCCCCCC(=O)NO | . | . | 57% | . | .
